# Experimental data as given in the supplement of paper PMC8728848.
# Many of the other results were omitted from the sample, so the strongest signals are more common in it than they were.
# B1: Endo180d1-D4 (Homo sapiens), Q9UBG0 (protein)
# chain: MGPGRPAPAPWPRHLLRCVLLLGCLHLGRPGAPGDAALPEPNVFLIFSHGLQGCLEAQGGQVRVTPACNTSLPAQRWKWVSRNRLFNLGTMQCLGTGWPGTNTTASLGMYECDREALNLRWHCRTLGDQLSLLLGARTSNISKPGTLERGDQTRSGQWRIYGSEEDLCALPYHEVYTIQGNSHGKPCTIPFKYDNQWFHGCTSTGREDGHLWCATTQDYGKDERWGFCPIKSNDCETFWDKDQLTDSCYQFNFQSTLSWREAWASCEQQGADLLSITEIHEQTYINGLLTGYSSTLWIGLNDLDTSGGWQWSDNSPLKYLNWESDQPDNPSEENCGVIRTESSGGWQNRDCSIALPYVCKKKPNATAEPTPPDRWANVKVECEPSWQPFQGHCYRLQAEKRSWQESKKACLRGGGDLVSIHSMAELEFITKQIKQEVEELWIGLNDLKLQMNFEWSDGSLVSFTHWHPFEPNNFRDSLEDCVTIWGPEGRWNDSPCNQSLPSICKKAGQLSQGAAEEDHGCRKGWTWHSPSCYWLGEDQVTYSEARRLCTDHGSQLVTITNRFEQAFVSSLIYNWEGEYFWTALQDLNSTGSFFWLSGDEVMYTHWNRDQPGYSRGGCVALATGSAMGLWEVKNCTSFRARYICRQSLGTPVTPELPGPDPTPSLTGSCPQGWASDTKLRYCYKVFSSERLQDKKSWVQAQGACQELGAQLLSLASYEEEHFVANMLNKIFGESEPEIHEQHWFWIGLNRRDPRGGQSWRWSDGVGFSYHNFDRSRHDDDDIRGCAVLDLASLQWVAMQCDTQLDWICKIPRGTDVREPDDSPQGRREWLRFQEAEYKFFEHHSTWAQAQRICTWFQAELTSVHSQAELDFLSHNLQKFSRAQEQHWWIGLHTSESDGRFRWTDGSIINFISWAPGKPRPVGKDKKCVYMTASREDWGDQRCLTALPYICKRSNVTKETQPPDLPTTALGGCPSDWIQFLNKCFQVQGQEPQSRVKWSEAQFSCEQQEAQLVTITNPLEQAFITASLPNVTFDLWIGLHASQRDFQWVEQEPLMYANWAPGEPSGPSPAPSGNKPTSCAVVLHSPSAHFTGRWDDRSCTEETHGFICQKGTDPSLSPSPAALPPAPGTELSYLNGTFRLLQKPLRWHDALLLCESHNASLAYVPDPYTQAFLTQAARGLRTPLWIGLAGEEGSRRYSWVSEEPLNYVGWQDGEPQQPGGCTYVDVDGAWRTTSCDTKLQGAVCGVSSGPPPPRRISYHGSCPQGLADSAWIPFREHCYSFHMELLLGHKEARQRCQRAGGAVLSILDEMENVFVWEHLQSYEGQSRGAWLGMNFNPKGGTLVWQDNTAVNYSNWGPPGLGPSMLSHNSCYWIQSNSGLWRPGACTNITMGVVCKLPRAEQSSFSPSALPENPAALVVVLMAVLLLLALLTAALILYRRRQSIERGAFEGARYSRSSSSPTEATEKNILVSDMEMNEQQE
# Columns and labels:
# Experiment in all cases: glycan array binding signal (z-score within array); higher = stronger binding
# Conditions in all cases: glycan notation: IUPAC condensed, linker removed
# [1] = target: Fuc(a1-2)Gal(b1-4)Fuc(a1-3)]GlcNAc(b1-2)Man(a1-3)[Fuc(a1-2)Gal(b1-4)[Fuc(a1-3)]GlcNAc(b1-2)Man(a1-6)]Man(b1-4)GlcNAc(b1-4)GlcNAc
# Outline: (§1)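 From the Consortium for Functional Glycomics database, 3228 arrays were curated, keeping only those whose protein sequence was available. Binding is given as a within-array Z-score averaged across arrays sharing a protein sequence and across linkers. Negative Z-scores can be read as non-binding.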
# [2] = target: Fuc(a1-2)Gal(b1-4)GlcNAc(b1-3)[Fuc(a1-3)[Gal(b1-4)]GlcNAc(b1-6)]Gal(b1-4)Glc
# Outline: as §1
# [3] = target: Fuc(a1-2)Gal(b1-4)[Fuc(a1-3)]GlcNAc(b1-3)Gal(b1-4)[Fuc(a1-3)]GlcNAc
# Outline: as §1
# [4] = target: Fuc(a1-2)[Gal(a1-3)]Gal(b1-3)GlcNAc(b1-6)GalNAc
# Outline: as §1
# [5] = target: Fuc(a1-2)[Gal(a1-3)]Gal(b1-4)GlcNAc(b1-2)Man(a1-3)[Fuc(a1-2)[Gal(a1-3)]Gal(b1-4)GlcNAc(b1-2)Man(a1-6)]Man(b1-4)GlcNAc(b1-4)[Fuc(a1-6)]GlcNAc
# Outline: as §1
# [6] = target: Fuc(a1-2)[Gal(a1-3)]Gal(b1-4)GlcNAc(b1-3)GalNAc
# Outline: as §1
# [7] = target: Fuc(a1-2)[Gal(a1-3)]Gal(b1-4)[Fuc(a1-3)]GlcNAc(b1-3)GalNAc
# Outline: as §1
# [8] = target: Fuc(a1-3)[Gal(b1-4)]GlcNAc
# Outline: as §1
# [9] = target: Gal(a1-3)Gal(b1-3)GlcNAc(b1-6)GalNAc
# Outline: as §1
# [10] = target: Gal(a1-3)[Gal(a1-4)]Gal(b1-4)GlcNAc
# Outline: as §1
# Gal(a1-4)GlcNAc = target: Gal(a1-4)GlcNAc
# Outline: as §1
# Gal(a1-6)Glc = target: Gal(a1-6)Glc
# Outline: as §1
# [11] = target: Gal(b1-3)[Fuc(a1-4)]GlcNAc(b1-3)Gal(b1-3)[Fuc(a1-4)]GlcNAc
# Outline: as §1
# [12] = target: Gal(b1-4)GlcNAc(b1-2)Man(a1-3)[Gal(b1-4)GlcNAc(b1-2)Man(a1-6)][GlcNAc(b1-4)]Man(b1-4)GlcNAc(b1-4)[Fuc(a1-6)]GlcNAc
# Outline: as §1
# [13] = target: Gal(b1-4)GlcNAc(b1-2)Man(a1-6)Man(b1-4)GlcNAc(b1-4)GlcNAc
# Outline: as §1
# [14] = target: Gal(b1-4)GlcNAc(b1-3)Gal(b1-3)GlcNAc
# Outline: as §1
# [15] = target: Gal(b1-4)GlcNAc(b1-6)Gal(b1-4)GlcNAc
# Outline: as §1
# [16] = target: Gal3S(b1-4)[Fuc(a1-3)]Glc6S
# Outline: as §1
# Gal3S6S(b1-4)GlcNAc6S = target: Gal3S6S(b1-4)GlcNAc6S
# Outline: as §1
# Gal6S(b1-4)GlcNAc6S = target: Gal6S(b1-4)GlcNAc6S
# Outline: as §1
# [17] = target: GalNAc(a1-3)GalNAc(b1-3)Gal(a1-4)Gal(b1-4)GlcNAc
# Outline: as §1
# GalNAc(b1-6)GalNAc = target: GalNAc(b1-6)GalNAc
# Outline: as §1
# GalNAc4S6S(b1-4)GlcNAc = target: GalNAc4S6S(b1-4)GlcNAc
# Outline: as §1
# [18] = target: GlcNAc(b1-2)Man(a1-3)[GlcNAc(b1-2)Man(a1-6)]Man(b1-4)GlcNAc(b1-4)[Fuc(a1-6)]GlcNAc
# Outline: as §1
# [19] = target: GlcNAc(b1-3)Gal(b1-4)GlcNAc(b1-3)Gal(b1-4)GlcNAc(b1-2)[GlcNAc(b1-3)Gal(b1-4)GlcNAc(b1-3)Gal(b1-4)GlcNAc(b1-6)]Man(a1-6)[GlcNAc(b1-3)Gal(b1-4)GlcNAc(b1-3)Gal(b1-4)GlcNAc(b1-2)Man(a1-3)]Man(b1-4)GlcNAc(b1-4)[Fuc(a1-6)]GlcNAc
# Outline: as §1
# [20] = target: GlcNAc(b1-3)Gal(b1-4)GlcNAc(b1-3)[GlcNAc(b1-3)Gal(b1-4)GlcNAc(b1-3)]GalNAc
# Outline: as §1
# [21] = target: GlcNAc(b1-4)[GlcNAc(b1-6)]GalNAc
# Outline: as §1
# [22] = target: Man(a1-2)Man(a1-3)[Man(a1-6)]Man(a1-6)[Man(a1-2)Man(a1-3)]Man(b1-4)GlcNAc(b1-4)GlcNAc
# Outline: as §1
# [23] = target: Man(a1-3)[Man(a1-6)]Man(b1-4)GlcNAc(b1-4)[Fuc(a1-6)]GlcNAc
# Outline: as §1
# [24] = target: Neu5Ac(a2-3)Gal(b1-3)GalNAc(b1-4)Gal(b1-4)Glc
# Outline: as §1
# [25] = target: Neu5Ac(a2-3)Gal(b1-3)[Neu5Ac(a2-6)]GalNAc
# Outline: as §1
# [26] = target: Neu5Ac(a2-3)Gal(b1-4)GlcNAc(b1-2)Man(a1-3)[Neu5Ac(a2-3)Gal(b1-4)GlcNAc(b1-2)Man(a1-6)]Man(b1-4)GlcNAc(b1-4)GlcNAc
# Outline: as §1
# [27] = target: Neu5Ac(a2-3)Gal(b1-4)GlcNAc(b1-3)Gal
# Outline: as §1
# [28] = target: Neu5Ac(a2-3)Gal(b1-4)[Fuc(a1-3)]GlcNAc
# Outline: as §1
# [29] = target: Neu5Ac(a2-3)Gal(b1-4)[Fuc(a1-3)]GlcNAc(b1-3)Gal(b1-4)[Fuc(a1-3)]GlcNAc(b1-3)Gal(b1-4)[Fuc(a1-3)]GlcNAc
# Outline: as §1
# [30] = target: Neu5Ac(a2-6)Gal(b1-4)GlcNAc(b1-2)Man(a1-3)[GlcNAc(b1-2)Man(a1-6)]Man(b1-4)GlcNAc(b1-4)GlcNAc
# Outline: as §1
# [31] = target: Neu5Ac(a2-6)Gal(b1-4)GlcNAc(b1-2)Man(a1-3)[Neu5Ac(a2-3)Gal(b1-4)GlcNAc(b1-2)Man(a1-6)]Man(b1-4)GlcNAc(b1-4)GlcNAc
# Outline: as §1
# [32] = target: Neu5Ac(a2-6)Gal(b1-4)GlcNAc(b1-2)Man(a1-6)[GlcNAc(b1-2)Man(a1-3)]Man(b1-4)GlcNAc(b1-4)GlcNAc
# Outline: as §1
# [33] = target: Neu5Ac(a2-6)Gal(b1-4)GlcNAc(b1-2)[Neu5Ac(a2-6)Gal(b1-4)GlcNAc(b1-4)]Man(a1-3)[GlcNAc(b1-4)][Neu5Ac(a2-6)Gal(b1-4)GlcNAc(b1-2)[Neu5Ac(a2-6)Gal(b1-4)GlcNAc(b1-6)]Man(a1-6)]Man(b1-4)GlcNAc(b1-4)GlcNAc
# Outline: as §1
# [34] = target: Neu5Ac(a2-6)Gal(b1-4)GlcNAc(b1-2)[Neu5Ac(a2-6)Gal(b1-4)GlcNAc(b1-6)]Man(a1-6)[Neu5Ac(a2-6)Gal(b1-4)GlcNAc(b1-2)Man(a1-3)][GlcNAc(b1-4)]Man(b1-4)GlcNAc(b1-4)GlcNAc
# Outline: as §1
# [35] = target: Neu5Ac(a2-6)Gal(b1-4)GlcNAc(b1-3)Gal(b1-4)[Fuc(a1-3)]GlcNAc(b1-3)Gal(b1-4)[Fuc(a1-3)]GlcNAc
# Outline: as §1
# [36] = target: Neu5Ac(a2-6)Gal(b1-4)GlcNAc(b1-6)GalNAc
# Outline: as §1
# [37] = target: Neu5Ac(a2-6)Gal(b1-4)GlcNAc(b1-6)[Gal(b1-3)GlcNAc(b1-3)]Gal(b1-4)Glc
# Outline: as §1
# [38] = target: Neu5Gc(a2-8)Neu5Ac(a2-3)Gal(b1-4)GlcNAc
# Outline: as §1
binder,measurement,setting,value
B1,glycan array binding signal (z-score),[1],4.92
same,glycan array binding signal (z-score),[2],2.16
same,glycan array binding signal (z-score),[3],1.23
same,glycan array binding signal (z-score),[4],0.628
same,glycan array binding signal (z-score),[5],-0.162
same,glycan array binding signal (z-score),[6],0.423
same,glycan array binding signal (z-score),[7],4.86
same,glycan array binding signal (z-score),[8],-0.373
same,glycan array binding signal (z-score),[9],0.29
same,glycan array binding signal (z-score),[10],0.096
same,glycan array binding signal (z-score),Gal(a1-4)GlcNAc,-0.552
same,glycan array binding signal (z-score),Gal(a1-6)Glc,0.11
same,glycan array binding signal (z-score),[11],3.87
same,glycan array binding signal (z-score),[12],-1.03
same,glycan array binding signal (z-score),[13],0.463
same,glycan array binding signal (z-score),[14],0.375
same,glycan array binding signal (z-score),[15],-1.39
same,glycan array binding signal (z-score),[16],0.973
same,glycan array binding signal (z-score),Gal3S6S(b1-4)GlcNAc6S,4.83
same,glycan array binding signal (z-score),Gal6S(b1-4)GlcNAc6S,2.48
same,glycan array binding signal (z-score),[17],-0.306
same,glycan array binding signal (z-score),GalNAc(b1-6)GalNAc,-0.31
same,glycan array binding signal (z-score),GalNAc4S6S(b1-4)GlcNAc,3.2
same,glycan array binding signal (z-score),[18],5.6
same,glycan array binding signal (z-score),[19],4.5
same,glycan array binding signal (z-score),[20],-0.76
same,glycan array binding signal (z-score),[21],-1.12
same,glycan array binding signal (z-score),[22],-0.036
same,glycan array binding signal (z-score),[23],0.638
same,glycan array binding signal (z-score),[24],-3.76
same,glycan array binding signal (z-score),[25],-0.517
same,glycan array binding signal (z-score),[26],-0.688
same,glycan array binding signal (z-score),[27],0.249
same,glycan array binding signal (z-score),[28],-0.083
same,glycan array binding signal (z-score),[29],-0.132
same,glycan array binding signal (z-score),[30],3.38
same,glycan array binding signal (z-score),[31],0.363
same,glycan array binding signal (z-score),[32],-0.485
same,glycan array binding signal (z-score),[33],-0.277
same,glycan array binding signal (z-score),[34],2.92
same,glycan array binding signal (z-score),[35],2.78
same,glycan array binding signal (z-score),[36],0.474
same,glycan array binding signal (z-score),[37],-0.046
same,glycan array binding signal (z-score),[38],-0.032
